The structures appear in SMILES notation. Records with an inconclusive call do not appear. Calls of active or inactive are those of the source. Calls come from the whole dose curve; as a rule, active = well fitted curve in the direction sought with a large enough effect; inconclusive = small, poorly fitted or top-dose-only effect, or another doubt; inactive = no such curve, though single readings can be large; an effect the other way counts as inactive or inconclusive.

Drawing on PubChem BioAssay (NCATS), this text covers Potency for 36 compounds.

The target in test [1] is Aldehyde dehydrogenase, mitochondrial (Homo sapiens) (UniProt P05091). Nature of the test: qHTS for Inhibitors of the Aldehyde Dehydrogenase Family (ALDH2) Primary screen (AID 2061308). Note: nearly all actives have a fitted effect of over 55% in size.
The target in test [2] is Retinaldehyde dehydrogenase 3 (Homo sapiens) (UniProt P47895). Nature of the test: qHTS for Inhibitors of the Aldehyde Dehydrogenase Family (ALDH1A3) Primary screen (AID 2061315). For orientation: In qHTS, concentration-response curves come from the screen itself.
Test [3] has the same target. Briefly: qHTS for Inhibitors of the Aldehyde Dehydrogenase Family (ALDH1A3) Validation screen (AID 2061312). Note: nearly all actives have a fitted effect of over 45% in size.
The nature of test [4]: BET inhibitor-based combinations targeting novel dependencies in MECOM-rearranged (r) AML: SET-2 cell line (AID 2202231). Note: potency is the fitted concentration of half-maximal effect; nearly all actives have a fitted effect of over 35% in size. Particulars: SET-2 AML cells viability, CellTiter-Glo luminescence, 48 h; viability: hits give low values, concentration not given here. An outline of the steps:
(§1)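 Here, 11-point titrations of each agent were applied to 500 seeded cells and incubated 48 hr; CellTiter-Glo signal, scaled against DMSO and empty wells, was integrated as AUC, then Z-scored within the individual line.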
(In general: ATP-based viability assays read luminescence as a measure of living cells.)

The nature of test [5]: BET inhibitor-based combinations targeting novel dependencies in MECOM-rearranged (r) AML: OCI-AML3 cell line (AID 2202232). Note: potency is the fitted concentration of half-maximal effect; nearly all actives have a fitted effect of over 35% in size. Particulars: Potency: OCI-AML3 viability. Summed up:
as §1

Test [6] can be described thus: BET inhibitor-based combinations targeting novel dependencies in MECOM-rearranged (r) AML: MV-4-11 cell line (AID 2202233). Note: potency is the fitted concentration of half-maximal effect; nearly all actives have a fitted effect of over 45% in size. Summed up: (§2)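 Normalized to DMSO and empty-well controls, the luminescence data from CellTiter-Glo after 48 hr drug exposure were fitted across 11 concentrations. Reported metrics are area under the dose-response curve and its Z-transformed form.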

A short description of test [7]: BET inhibitor-based combinations targeting novel dependencies in MECOM-rearranged (r) AML: HNT-34 cell line (AID 2202234). Note: potency is the fitted concentration of half-maximal effect; nearly all actives have a fitted effect of over 35% in size. An outline of the steps:
as §2

Test [8] is described as follows: BET inhibitor-based combinations targeting novel dependencies in MECOM-rearranged (r) AML: AML-191 cell line (AID 2202236; note: potency is the fitted concentration of half-maximal effect; nearly all actives have a fitted effect of over 35% in size). An outline of the steps:
as §1

Test [9] is described as follows: qHTS for Inhibitors of the Aldehyde Dehydrogenase Family (ALDH1A2, ALDH1A3, ALDH2, ALDH3A1) (AID 2061307). Note: test system not described further here; potency is the fitted concentration of half-maximal effect; nearly all actives have a fitted effect of over 50% in size.
Test [10] deals with Aldehyde dehydrogenase 1A1 (Homo sapiens) (UniProt P00352). Briefly: qHTS for Inhibitors of the Aldehyde Dehydrogenase Family (ALDH1A1) Confirmatory screens (AID 2061316). Note: potency is the fitted concentration of half-maximal effect; nearly all actives have a fitted effect of over 65% in size.

For the compound `COC1CC(O[C@H]2CC[C@]3(C)C4CC[C@]5(C)[C@@H](C6=CC(=O)OC6)[C@@H](OC(C)=O)C[C@]5(O)C4CC[C@@H]3C2)OC(C)C1O[C@@H]1O[C@H](CO)[C@@H](O)[C@H](O)[C@H]1O` (stereo not given in full), in [1], the Potency entry is “inactive”.
As for `C[C@@H]1O[C@@H](OC2CCC3(C=O)C(CCC4C3CCC3(C)C(C5=CC(=O)OC5)C(O)CC43O)C2)[C@H](O)[C@H](O)[C@H]1O[C@@H]1O[C@H](CO)[C@@H](O)[C@H](O)[C@H]1O` (stereo not given in full), the Potency entry in [1] was “inactive”.
Turning to `COC1CC(OC2CCC3(C)C(CCC4C3CCC3(C)C(C5=CC(=O)OC5)C(OC(C)=O)CC43O)C2)OC(C)C1OC1OC(CO)C(O)C(O)C1O` (stereo not given), in [1], the Potency entry is “inactive”.
With `CCc1nn2c(=O)c(C)c(N3CCNCC3)nc2s1`, the Potency result in [1] and in test [2] was “inactive” each time.
With `CN1C(=O)[C@@H](Cc2c[nH]c3ccccc23)N=C(c2ccccc2F)c2ccccc21`, the Potency entry in test [1], in test [3] and in [2] was “inactive” in each case.
With `COC1CC(OC2CCC3(C=O)C(CCC4C3CCC3(C)C(C5=CC(=O)OC5)CCC43O)C2)OC(C)C1O` (stereo not given), the Potency entry in test [1] was “inactive”.
Turning to `C=C1C(=O)O[C@@H]2[C@H]3C(=C)[C@@H](O)C[C@H]3C(=C)C[C@@H](O)[C@@H]12`, the Potency result in test [1] was “inactive”.
With `CCOc1ccc(CCNC(=O)c2cc3cccnc3n2Cc2cccc(C)c2)cc1OCC`, the Potency result in test [1] and in test [2] was “inactive” each time.
In the case of `CC1=CC(=O)[C@@H](O)[C@]2(C)C3[C@@H](O)[C@@H]4OC(=O)[C@@H]([C@H]4C)[C@]3(C)C(=O)[C@H](O)[C@@H]12` (stereo not given in full), in test [1], the Potency result is “inactive”.
Consider `C/C(=C\c1csc(C)n1)[C@@H]1C[C@@H]2O[C@@H]2CCC[C@H](C)[C@H](O)[C@@H](C)C(=O)C(C)(C)[C@@H](O)CC(=O)O1`, for which the Potency entry in test [1], in test [3] and in [2] was “inactive” in each case. The Potency in test [4] was 33.2 nM (active); in [5], 20.9 nM (active); in test [6], 33.2 nM (active); in test [7] it was 23.5 nM (active); in test [8], 23.5 nM (active).
For the compound `CC1=C(C(=O)Nc2nccs2)C(c2ccccc2Br)N=C(Nc2nc3ccccc3o2)N1` (stereo not given), the Potency entry in test [1] and in test [2] was “inactive” in each case.
As for `COc1cccc(CNc2ccc(S(=O)(=O)Nc3nccs3)cc2)c1OC`, the Potency entry in [1] and in test [2] was “inactive” each time.
Take `CCOc1ccc(CCNC(=O)c2cc3ccncc3n2Cc2cccc(C)c2)cc1OCC`: the Potency result in test [1] and in test [2] was “inactive” each time.
With `CC(C)C(=O)O[C@H]1[C@@H]2[C@H](C)C(=O)O[C@@H]2C[C@@H](C)[C@@H]2C=CC(=O)[C@]21C`, the Potency entry in test [1] and in [2] was “inactive” each time.
As for `C[C@@H]1C[C@@H](O)[C@]2(O)O[C@@H]3C[C@@]4(C=O)C(CC[C@@H]5C4CC[C@]4(C)[C@@H](C6=CC(=O)OC6)CC[C@]54O)C[C@H]3O[C@@H]2O1` (stereo not given in full), the Potency result in test [1] is “inactive”.
`C[C@H](NC(=O)Cc1cc(F)cc(F)c1)C(=O)N[C@@H]1N=C(c2ccccc2)c2ccccc2N(C)C1=O`: the Potency entry in test [1], in [3] and in [2] was “inactive” in each case.
On to `COc1ccccc1CN[C@H]1C2CCN(CC2)[C@H]1C(c1ccccc1)c1ccccc1`, for which the Potency entry in test [1], in test [3] and in test [2] was “inactive” in each case.
Turning to `Cc1ccccc1C(C(=O)NC1CCCCC1)N(C(=O)Cn1ccnc1C)c1cccc(F)c1` (stereo not given), the Potency entry in [1] and in [2] was “inactive” in each case.
Take `N#C[C@@H](O[C@@H]1O[C@H](CO[C@@H]2O[C@H](CO)[C@@H](O)[C@H](O)[C@H]2O)[C@@H](O)[C@H](O)[C@H]1O)c1ccccc1`: in test [1], the Potency result was “inactive”.
Take `C[C@@H]1C[C@@H](O)[C@]2(O)O[C@@H]3C[C@@]4(C=O)C(CC[C@@H]5C4CC[C@]4(C)[C@@](O)(C6=CC(=O)OC6)CC[C@]54O)C[C@H]3OC2O1` (stereo not given in full): the Potency result in [1] was “inactive”.
Take `CO[C@@H]1[C@H](O)[C@@H](O[C@@H]2C[C@H]3CC[C@@H]4C(CC[C@]5(C)[C@@H](C6=CC(=O)OC6)CC[C@]45O)[C@@]3(C)[C@H](O)C2)O[C@H](C)[C@@H]1O[C@@H]1O[C@H](CO)[C@@H](O)[C@H](O)[C@H]1O` (stereo not given in full): the Potency result in test [1] and in test [2] was “inactive” throughout.
Consider `CO[C@H]1[C@@H](O)[C@@H](C)O[C@@H](O[C@@H]2C=C3C(OC(C)=O)CC4(O)C(CC[C@]5(C)[C@@H](C6=CC(=O)OC6)CC[C@]45O)[C@@]3(C)CC2)[C@@H]1O` (stereo not given in full), for which the Potency result in [1] and in [2] was “inactive” in each case.
Consider `CCN1CCN(C(c2ccc(Cl)cc2)c2ccc(Cl)cc2)CC1`, for which the Potency result in [1] and in test [2] was “inactive” each time.
As to `O=S(=O)(Nc1nccs1)c1ccc(NCc2cccc(F)c2O)cc1`, the Potency entry in test [1] and in test [2] was “inactive” in each case.
In the case of `CC[C@H]1C2CC3[C@@H]4N(C)c5ccccc5[C@]45C[C@@H]([C@H]2[C@H]5O)N3[C@@H]1O`, the Potency result in test [1] and in [2] was “inactive” throughout.
For the compound `CC(=O)OC[C@H](N)C(=O)c1ccccc1`, the Potency entry in test [1] and in [2] was “inactive” throughout.
With `Cc1cc(C)c(OP(=O)(OCc2c(-c3ccccc3)no[n+]2[O-])Oc2c(C)cc(C)cc2C)c(C)c1`, the figures for the Potency in test [9] and in test [10] were 12600 nM (active) and 2010 nM (active), respectively. Besides, the Potency result in test [2] is “inactive”.
With `C=C(CO)[C@@]12O[C@@H]1[C@@]1(C)C(=CC2=O)CC[C@@H](O)[C@@H]1C`, the Potency result in [1] and in [2] was “inactive” throughout.
As to `C[C@@H](CN1CCC2(CC1)C(=O)NCN2c1cccc(F)c1)NC(=O)c1ccc(Br)cc1`, the Potency result in test [1], in test [3] and in [2] was “inactive” in each case.
Take `O=C(N1CCOCC1)N1CCN(c2ccc(Cl)cc2)CC1`: the Potency entry in [1], in test [3] and in test [2] was “inactive” throughout.
In the case of `COC1CC(O[C@H]2CC[C@]3(C)C4CC[C@]5(C)[C@@H](C6=CC(=O)OC6)[C@@H](OC(C)=O)C[C@]5(O)C4CC[C@@H]3C2)OC(C)C1O` (stereo not given in full), in test [1], the Potency result was “inactive”.
As for `O=C1CN=C(c2ccccc2Cl)c2cc(Br)ccc2N1`, the Potency result in test [1], in test [3] and in test [2] was “inactive” throughout.
Consider `C=C(CO)C(=O)O[C@H]1C/C(C)=C/CC/C(CO)=C/[C@H]2OC(=O)C(=C)[C@H]12`, for which the Potency result in [1] and in test [2] was “inactive” in each case.
For the compound `CN1CCC2=C(C1)c1ccccc1Cc1ccccc12`, the Potency entry in [1] and in test [2] was “inactive” throughout.
On to `CCOC(=O)C1CCN(C(=O)C2(NC(=O)Nc3ccccc3Cl)CCCC2)CC1`, for which the Potency entry in [1] and in [2] was “inactive” each time.
With `O=C1CCCC2=C1C(c1[nH]ncc1Cl)N=C(Nc1nc3ccc(F)cc3o1)N2` (stereo not given), the Potency entry in test [1] and in test [2] was “inactive” throughout.
